Experiment in all cases: NCI-60 one-dose screen, 48 h (100 = growth as untreated, 0 = no growth, -100 = all killed)
Holding throughout (details): 10 µM

The test system of experiment [1] is NCI-H23 lung.
The test system of experiment [2] is NCI-H226 lung.
Experiment [3] relates to NCI-H322M lung.
Experiment [4] relates to HOP-62 NSCLC.
In experiment [5] the test system is NCI-H460 lung.
The test system of experiment [6] is HOP-92 NSCLC.
The test system of experiment [7] is NCI-H522 lung.
Experiment [8] relates to A549/ATCC NSCLC.
The test system of experiment [9] is 786-0 renal.
Experiment [10] concerns COLO 205 colon.

13 molecules from PubChem BioAssay (NCI) can be followed below.

This is part of a sample that, as a whole, favours compounds with a hit. Of some 83,000 tested, about 20% had one in any assay.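 48-hour exposure, single concentration, 96-well plates; percent growth endpoint where 0 means no net growth. Active: below 10.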 Values without a mark were called inactive. Active and inactive are the calls of the source.

Consider `CN1CCN(c2ccc(Nc3nc(N4CCN(S(=O)(=O)c5ccc(F)cc5)CC4)c4sccc4n3)cc2)CC1`, for which the growth in experiment [1] was -64.4% (active); in experiment [2], -74.7% (active); in experiment [3], -88% (active); in experiment [4], -49.6% (active); in experiment [5] it was -73% (active); in [6], -66.3% (active). Further, the growth in [7] was -86.4% (active); in experiment [8] it was -48.9% (active); in [9] it was -72.6% (active); in [10], -79.9% (active).
For `C=C(C)[C@@H]1CC[C@]2(C)[C@H](CC=C3[C@@H]4CC(C)(C)CC[C@]4(C(=O)N4CCOCC4)CC[C@]32C)[C@@]1(C)CCCN`, the growth in [1] was -82.2% (active); in experiment [2], -80.5% (active); in [3], -98.9% (active); in experiment [4], -90.6% (active); in experiment [5], -77.5% (active); in experiment [6] it was -77.1% (active). Further, the growth in experiment [7] is -91.6% (active); in experiment [8], -84.1% (active); in [9], -79.3% (active); in experiment [10] it was -92.8% (active).
As to `CC(=O)NCC1=C(C)C=C2C(=O)[C@](C)(O)C3(CC3)C(C)=C21`, the growth in [1] is -76.6% (active); in experiment [2] it was -72.2% (active); in experiment [3], -30% (active); in [4] it was -54.4% (active); in [5], 4.33% (active); in [6], -14.1% (active). Also, the growth in [7] is -64.8% (active); in [8] it was -50.3% (active); in experiment [9] it was -40.8% (active); in experiment [10] it was -81.4% (active).
`COc1ccc(OC)c(-c2cc(-c3c[nH]c4ccccc34)nc(N)c2C#N)c1`: the growth in experiment [1] is -9.65% (active); in experiment [2], 14%; in [3] it was 24.8%; in [4], 10% (active); in experiment [5], -42.5% (active); in [6], -36.8% (active). For the same molecule, the growth in [7] was -5.53% (active); in experiment [8] it was 21.1%; in experiment [9], -52.3% (active); in experiment [10], -23.2% (active).
As to `COc1cnc2c(c1)C(=O)c1c-2n(CCCNC(C)C)c(=O)c2cc(OC)c(OC)cc12`, the growth in experiment [1] was 26.9%; in experiment [2] it was 41.4%; in [3], 46.5%; in experiment [4], 16.7%; in experiment [5] it was 16%; in experiment [6] it was 60.9%. Also, the growth was 41.3% in experiment [7], 46.6% in experiment [8], 22.9% in experiment [9] and 39.2% in [10].
In the case of `Cc1cc(C)nc(NS(=O)(=O)c2ccc(N/C(N)=N/c3nccc(-c4ccccc4)n3)cc2)n1`, the growth in experiment [1] is 57.1%; in experiment [2], 49.6%; in experiment [3], 75.6%; in experiment [4] it was 70.3%; in experiment [5], 76.3%; in [6] it was 43.6%. The growth is 76.2% in [7], 63% in experiment [8], 72.1% in [9] and 91.1% in experiment [10].
As to `O=C(Nc1ccc(Cl)c([N+](=O)[O-])c1)Nc1ccc(Cl)c([N+](=O)[O-])c1`, the growth in [1] is -14.3% (active); in experiment [2], -4.77% (active); in experiment [3], 27.7%; in [4] it was 30.5%; in experiment [5], 9.48% (active); in [6] it was -34.2% (active). Further, the growth is 28.1% in [7], 26.1% in experiment [8], 10.7% in [9] and 2.69% (active) in [10].
For `CCCCCc1ccc(S(=O)(=O)Nc2cc(-c3csc(N(C)C(C)=O)n3)ccc2N2CCN(C)CC2)cc1`, the growth in experiment [1] is 44.3%; in experiment [2], 37.4%; in [3], 63.6%; in [4], 54.2%; in experiment [5] it was 23.6%; in experiment [6], -12.9% (active). In addition, the growth was 32.8% in [7], 57.7% in experiment [8], 8.85% (active) in [9] and -65.6% (active) in experiment [10].
Turning to `Cc1cccc(-c2nc(Nc3ccccc3C(=O)O)c3ccccc3n2)c1`, the growth was 20.8% in experiment [1]; 36.1% in experiment [2]; 48.7% in [3]; 46.2% in [4]; 19.1% in experiment [5]; -5.02% (active) in experiment [6]. The growth in experiment [7] is 59.9%; in experiment [8], 43.6%; in experiment [9], 25%; in experiment [10] it was 121%.
Consider `CC1(C)CC[C@]2(C(=O)O)CC[C@]3(C)C(=CC[C@@H]4[C@@]5(C)C/C(=C/c6ccncc6)[C@H](O)C(C)(C)[C@@H]5CC[C@]43C)[C@@H]2C1`, for which the growth in [1] is 37.6%; in experiment [2], 38.2%; in [3], 34%; in experiment [4], 42.1%; in experiment [5], 34%; in experiment [6], 4.52% (active). Also, the growth is 42.1% in experiment [7], 19.9% in experiment [8], 48.4% in experiment [9] and 37.2% in experiment [10].
`COc1ccc2ncc(C#Cc3cncc(C(=O)Nc4ccc(CN5CCN(C)CC5)c(C(F)(F)F)c4)c3)n2n1`: the growth in experiment [1] was -80.9% (active); in experiment [2], -68.4% (active); in [3], -98% (active); in experiment [4], -61% (active); in experiment [5], -75.3% (active); in [6], -72% (active). The growth in experiment [7] is -65.5% (active); in experiment [8], -51.7% (active); in [9], -55.7% (active); in experiment [10] it was -63.8% (active).
For the molecule `COc1ccc(NC(=O)Cn2c(/C=C/c3ccc(N(C)C)cc3)nc3ccccc3c2=O)cc1`, the growth is 49.8% in experiment [1]; -15.2% (active) in experiment [2]; 46.4% in [3]; 39.3% in [4]; 19.5% in experiment [5]; -2.51% (active) in experiment [6]. The growth in experiment [7] was 44.1%; in experiment [8], 15.2%; in [9], 7.97% (active); in experiment [10] it was 47%.
For the molecule `O=c1oc2ccccc2cc1-c1csc(N=Nc2c(O)[nH]c3ccc(Br)cc23)n1`, the growth in experiment [1] was 61.5%; in experiment [2] it was 58.4%; in experiment [3], 92.9%; in [4], 40.2%; in experiment [5], 106%; in [6], -7.7% (active). Moreover, the growth in experiment [7] was 67.4%; in experiment [8] it was 100%; in [9], 12.5%; in experiment [10], 127%.
